According to PubChem BioAssay (NCI):
Compounds without any hit were thinned out: in the full panel of roughly 83,000, 20% have a hit.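 In brief: 96-well plates, 48 h treatment, single concentration, percent growth endpoint.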 Active and inactive are the calls of the source. Rule for the calls: active = growth percent below 10; inactive = the rest.

system: NCI-H522 lung; experiment: NCI-60 one-dose screen, 48 h (100 = growth as untreated, 0 = no growth, -100 = all killed); settings: 10 µM unless noted

| Compound | growth |
| --- | --- |
| CCN(CC)S(=O)(=O)c1ccc2[nH]c(=O)cc(C(=O)Nc3ccc(OC)cc3OC)c2c1 | 105% (inactive) |
| COc1ccc(/C=C/C(=O)OCC(=O)NNC(=O)c2ccccc2)cc1OC | 104% (inactive) |
| COc1ncc(-c2ccc3ncnc(Nc4cccc(Cl)c4)c3c2)cc1N(S(C)(=O)=O)S(C)(=O)=O | 52.2% (inactive) |
| Cc1c(C(=O)NCc2ccccc2)[n+](=O)c2cc(F)ccc2n1[O-] | 90.9% (inactive) |
| COc1cc(Br)c(OC)cc1Br | 90.4% (inactive) |
| CN1CCN(CCCOc2ccc3nc(Nc4ccc(C(F)(F)F)c(Cl)c4)ccc3c2)CC1 | -37.8% (active) |
| CC(=O)c1cc(C(=O)c2ccc3c(c2)Sc2ccccc2N3)c2cc(C)ccn12 | -47.9% (active) |
| Cc1cc(C(=O)O)c(N)c(C)n1 | 107% (inactive) |
| c1ccc2c(c1)Oc1ccccc1C2C1c2ccccc2Oc2ccccc21 | 87.6% (inactive) |
| CC/C=C\C[C@H](O)C/C=C1/C(=O)C(Cl)=C[C@@H]1C/C=C\CCCC(=O)O | -68.1% (active) |
| O=C(Nc1ccc(I)cc1)c1cc([N+](=O)[O-])ccc1O | -1.54% (active) |
| O=C(CSc1nc(-c2ccc(Cl)cc2)cn1-c1ccc(Cl)cc1)c1ccc(Br)cc1 | 58.8% (inactive) |
| N#CC1=C(N)n2nc(-c3ccncc3)nc2NC1c1cccc2ccccc12 (stereo not drawn) | 75.2% (inactive) |
| Cc1ccc2nc(-c3c(CCCO)noc3N)[nH]c(=O)c2c1 | 103% (inactive) |
| COc1ccc(/C(=N\O)c2cc(OC)c(OC)c(OC)c2)c(OC)c1N | -9.39% (active) |
| CCOc1ccc(/C=C/C=N/NC(N)=S)cc1 | 37.3% (inactive) |
| C=C1C(=O)O[C@H]2[C@H]1CC/C(COC(=O)NCCc1cccc(OC)c1)=C\CC[C@@]1(C)O[C@@H]21 | -30.8% (active) |
| Cc1c(C2=NNC(c3ccc4c(c3)OCO4)C2)[n+]([O-])c2ccccc2[n+]1[O-] (stereo not drawn) | 95.9% (inactive) |
| O=S(=O)(NCCCNc1cc(-c2cn(-c3ccccc3)nc2-c2cccc(O)c2)ccn1)c1ccc(Br)cc1 | 25.6% (inactive) |

| Compound | growth |
| --- | --- |
| COc1cccc2nc(Nc3ccc(NC(=O)c4ccc5ncccc5c4)cc3)ccc12 | 99.9% (inactive) |
| COc1ncc(-c2ccc3ncnc(Nc4cccc(Cl)c4)c3c2)cc1NS(=O)(=O)CCN1CCOCC1 | 14% (inactive) |
| O=C(OCCCCOC(=O)n1cnc2ccccc21)n1cnc2ccccc21 | 91.3% (inactive) |
| Cc1cc(C)c2c(=O)[nH]c(SCC(=O)Nc3cccc(S(=O)(=O)N(C)C)c3)nc2n1 | 96.3% (inactive) |
| Cc1ccc(S(=O)(=O)OCC(=O)Nc2ccc(C(=O)O)c(O)c2)cc1 | 93.8% (inactive) |
| CN(C)c1nc(N)c(N=O)c(N)n1 | 106% (inactive) |
| Cc1nc2scc(-c3ccccc3)n2c(=O)c1CCO | 99.1% (inactive) |
| Cc1ccc2c(c1)C(C)Cc1c(ncnc1-n1cnc3ccccc31)N2C (stereo not drawn) | -15.3% (active) |
| O=S(=O)(NCCNc1cc(-c2cn(-c3ccccc3)nc2-c2ccccc2)ccn1)c1cccc2ccccc12 | 78.9% (inactive) |
| CCCCCCOc1ccc(C2(Cl)c3ccccc3N(C)c3ccccc32)cc1 | 55.4% (inactive) |
| CN(C)C1CCC(NC2=CC(=O)C=CC2=O)CC1 (stereo not drawn) | 90.2% (inactive) |
| CC(=O)N1Cc2ccccc2C(C)Cc2cc(Cl)ccc21 (stereo not drawn) | 95.8% (inactive) |
| NC(N)=NC(N)=Nc1ccccc1-c1ccccc1 | 106% (inactive) |
| Cc1oc2ncnc(Nc3ccccc3)c2c1C(=O)NCCO | 96.6% (inactive) |
| Cc1cc(NC(=O)COC(=O)c2sc3cc(F)ccc3c2Cl)no1 | 99.3% (inactive) |
| CC1(C)OC2COC3(C(=O)O)OC(C)(C)OC3C2O1 (stereo not drawn) | 90.2% (inactive) |
| C/C(=C\c1csc(C)n1)[C@@H]1C[C@@H]2O[C@]2(C)CCC[C@H](C)[C@H](O)[C@@H](C)C(=O)C(C)(C)[C@@H](O)CC(=O)N1 | -81.4% (active) |
| COc1cc2c(cc1OCCCCn1c(-c3cc(=O)c4ccccc4o3)nc3ccccc31)N=C[C@@H]1CCCN1C2=O | 66.7% (inactive) |
| COc1cc(-c2csc(NC(=O)c3cc(C(F)(F)F)cc(C(F)(F)F)c3)n2)cc(OC)c1OC | 3.92% (active) |
